The source made the active and inactive calls. Rule for the calls: active = hit-call score of the fitted dose curve at least 0.9, where 1 is the maximum; inactive = score below 0.9.

Read-out in the assay: growth arrest and DNA damage 45 (GADD45B), GADD45B (gene 4616)
In words: LTEA_HepaRG_GADD45B: Life Technologies and Expression Analysis (LTEA) Assay for growth arrest and DNA damage 45 (GADD45B) using HepaRG (AID 2283461). Conditions: mRNA level, 48 h; actives raise or lower the signal. As for the experimental part: LTEA_HepaRG is a cell based, multiplexed-readout assay that uses HepaRG, a human liver cell line, with measurements taken at 48 hours after chemical dosing on a 96-well plate.LTEA_HepaRG_GADD45B is one of 102 assay component(s) measured in the LTEA HepaRG cell culture assay. It is a marker of Cell proliferation, survival, death.Data from the assay component LTEA_HepaRG_GADD45B was analyzed into 1 endpoint. This assay endpoint, LTEA_HepaRG_GADD45B, was analyzed with bidirectional fitting relative to DMSO as the negative control and baseline of activity. Using a type of inducible reporter, measures of mRNA induction for gain or loss-of-signal activity can be used to understand regulation of transcription factor activity. To generalize the intended target to other relatable targets, this assay endpoint is annotated to the mutagenicity response intended target family, where the subfamily is Cell proliferation, survival, death.
A total of 1060 chemcials from the ToxCast library were tested in eight-point concentration-response experiments. Cell culture and cytotoxicity assays were conducted at Thermo Fisher Scientific's Custom Services facility (Madison, WI). A single lot of human HepaRG cells (Thermo Fisher Scientific, Frederick, MD) was used for the cell culture experiments. 96-well format collagen type I coated plates of human HepaRG cells were prepared using established methods. Briefly, cryopreserved HepaRG cells were thawed, plated at a density of approximately 100,000 cells/well in HepaRG Thaw, Plate, and General Purpose media (HPRG770, Thermo Fisher Scientific), and incubated for 48 hours. 0.5% DMSO was selected as vehicle control to balance the requisite need of DMSO in HepaRG cultures to maintain differentiation (for example, baseline metabolism, proportions of hepatocytes vs. cholangiocytes), while enabling further hepatic receptor pathway activation (for example, PXR and CAR) in response to chemical exposure. 48 hours after plating, the culture medium was replaced with HepaRG Serum-Free Incudtion Media. Cells were exposed to each test chemical in duplicate and maintained in CO2 incubators for another 48 hours. Chemical plates were thawed to room temperature and 200x concentrations of treatment groups were prepared. 8-point conentration-reponse curves were made with the highest exposure at 100 uM, followed by half-log dilutions, all in 0.5% DMSO. Each test plate contained variouse controls, induction positive controls (1mM phenobarbital), cytotoxicity positive controls ([…] aflatoxin B1), vehicle controls (0.5% DMSO), and total lysis controls (0.5% DMSO). Cell morphology images were taken using an Essen IncuCyte FLR automated microscope, with six 96-well plates imaged in about 24 minutes. Images were captured and exported and JPEG files. Spent culture media was transfered to black-well plates for the LDH assay, and remaining media was sorted at -80 C for later use. Cells were treated with RLT buffer and frozen until shipped for gene expression analysis. Total RNA was isolated from the cell suspension in 75 uL of Buffer RLT (Qiagen, Germantown, MD 20874) by Quintiles/Expression Analysis (Durham, NC) using a custom isolation procedure. Total RNA from each plate well was transferred to a preamplification plate. Fluidigm's 96.96 Dynamic ArrayTM (Fluidigm, Amsterdam, the Netherlands) technology was used for gene expression analyses by quantitative reverse transcription polymerase chain reaction (qRT-PCR, performed by Quintiles/Expression Analysis, Durham, NC)89. Standard TaqManTM Assays (Applied Biosystems/ThermoFisher Scientific, Foster City, CA) were used to assess the expression of 93 genes selected based on their selectivity and sensitivity to important hepatic receptors known to be modulated by environmental chemicals; importance in human hepatocyte functionality; and hepatotoxicity. […]
With `CC(C)COC(=O)c1ccccc1C(=O)OCC(C)C`, the result was inactive. With `C[N+](C)(C)CC1CO1` (stereo not given), the molecule was classed as inactive. The same measure, in the same setting: as for `ClCCOCCCl`, the entry is “inactive”; as for `CCC[CH2][Sn]([Cl])([CH2]CCC)[CH2]CCC`, “inactive”. With `OCCOCCO`, the outcome was inactive. Regarding `CNC(=O)Oc1cccc2c1OC(C)(C)C2`, the half-maximal activity concentration (AC50) is 50 µM (active). `CCCCCCCCOC(=O)c1ccc(C(=O)OCCCCCCCC)c(C(=O)OCCCCCCCC)c1`: the molecule was classed as inactive. Turning to `c1ccc(N=Nc2ccccc2)cc1`, the outcome was inactive. On the same count and under the same terms, then `c1ccc(C2CO2)cc1` (stereo not given), with “inactive”; and `CC(C)(C)OOC(=O)c1ccccc1`, with “inactive”; and `Clc1ccc(C(c2ccc(Cl)cc2)C(Cl)(Cl)Cl)cc1`, with “inactive”. Same read-out and setting: then `CCCSC(=O)N(CCC)CCC`, with “inactive”. `COc1cc(C=O)cc2c1[C@H](COC(N)=O)[C@]1(OC(C)=O)ON2C[C@H]2[C@@H]1N2C(C)=O`: the half-maximal activity concentration (AC50) is 92.3 µM (active). As to `CCN(CC)N=O`, the molecule was classed as inactive.

As to `Cc1ccc([N+](=O)[O-])cc1`, the result was inactive.

Consider `CCNS(=O)(=O)C(F)(F)C(F)(F)C(F)(F)C(F)(F)C(F)(F)C(F)(F)C(F)(F)C(F)(F)F`, for which the molecule was called inactive. Regarding `Cc1ccc(N=C=O)cc1N=C=O`, the outcome was inactive. The same measure, in the same setting: then `COC(=O)c1ccccc1N`, with “inactive”; and `O=[N+]([O-])C(Br)(CO)CO`, with “inactive”; and `CN(C)c1ccc(C(=O)c2ccc(N(C)C)cc2)cc1`, with “inactive”. For `N#CC(Br)(Br)C(N)=O`, the call was inactive. As to `C=CCc1ccc2c(c1)OCO2`, the result was inactive. Same read-out and setting: then `COC(=O)Nc1nc2ccccc2[nH]1`, with “inactive”; and `Nc1ccc([N+](=O)[O-])cc1`, with “inactive”; and `CC(C)N(Cc1ccccc1)C(=O)C(C)(C)C`, with “inactive”. As to `O=Cc1ccco1`, the outcome was inactive. Same read-out and setting: then `[As]#[In]`, with “inactive”.

Turning to `CS(=O)(=O)NC(=O)c1cc(Oc2ccc(C(F)(F)F)cc2Cl)ccc1[N+](=O)[O-]`, the result was inactive. Take `[Cl-].[Cl-].[Hg+2]`: the AC50 was 50 µM (active). Turning to `Cc1ccc(N)c(N)c1`, the result was inactive. For `OCCCl`, the molecule was classed as inactive. On the same count and under the same terms, as for `CO[C@@H]1[C@H](OC(=O)NC(=O)CCl)CC[C@]2(CO2)[C@H]1[C@@]1(C)O[C@@H]1CC=C(C)C`, the entry is “inactive”. For the molecule `O=C(Nc1ccccc1)c1ccccc1I`, the AC50 was 17.1 µM (active).

As to `N#CC(Br)Br`, the molecule was classed as inactive. On the same count and under the same terms, as for `Nc1ccc(Oc2ccc(N)cc2)cc1`, the entry is “inactive”.

In the case of `Oc1ccccc1Cl`, the result was inactive. On the same count and under the same terms, then `Cc1ccc(N)cc1`, with “inactive”. With `Cc1cc(N=Nc2ccccc2C)ccc1N`, the AC50 is 7.67 µM (active). Consider `Brc1ccc(Oc2ccccc2)cc1`, for which the molecule was classed as inactive. Still for that read-out and setting: then `CN(C)c1ccccc1`, with “inactive”.

Usually AC50 stands for the concentration at which the activity in the assay is half-maximal.

For the origin of these results see PubChem BioAssay (EPA / NIEHS).
